Test results from PubChem BioAssay (NCI).
This is part of a sample that, as a whole, favours compounds with a hit. Of some 79,000 tested, about 15% had one in any assay. A number with no mark means an inactive call. Calls of active or inactive are those of the source. Rule as the data show it: active = growth inhibition above about 70%; inactive = the rest.

Key:
[1] = NCI Yeast Anticancer Drug Screen. Data for the rad50 strain (AID 155);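 also: 0% = growth of vehicle-only cultures of the same strain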; settings: S. cerevisiae rad50 strain growth inhibition, stronger effect = higher value
Method in brief: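 Compounds were tested on a yeast strain with an engineered DNA damage repair alteration; the reported value is growth inhibition normalised to vehicle treatment.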

[2] = NCI Yeast Anticancer Drug Screen. Data for the mec2-1 strain (AID 157); settings: S. cerevisiae mec2-1 strain, stronger effect = higher value
Method in brief: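 Yeast mec2-1 mutant treated with compound. Readout: growth inhibition vs vehicle controls.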

[3] = NCI Yeast Anticancer Drug Screen. Data for the sgs1 mgt1 strain (AID 161);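 also: 0% = growth of cultures given vehicle only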; settings: S. cerevisiae sgs1 mgt1 strain, stronger effect = higher value
Method in brief: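 Inhibition of yeast growth, normalised to vehicle-treated controls, is reported for a strain bearing genetic alterations in DNA damage repair.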

[4] = NCI Yeast Anticancer Drug Screen. Data for the cln2 rad14 strain (AID 165);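 also: 0% = growth equal to vehicle treated cultures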; settings: S. cerevisiae cln2 rad14 strain, stronger effect = higher value
Method in brief: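 cln2 rad14 yeast strain; compound exposure; growth inhibition read vs vehicle controls.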

[5] = NCI Yeast Anticancer Drug Screen. Data for the bub3 strain (AID 167); settings: S. cerevisiae bub3 mutant strain, stronger effect = higher value
Method in brief: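 Growth of a checkpoint-deficient yeast mutant is measured after compound exposure. Values represent inhibition relative to vehicle.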

[6] = NCI Yeast Anticancer Drug Screen. Data for the mlh1 rad18 strain (AID 175); settings: S. cerevisiae mlh1 rad18 strain growth inhibition, stronger effect = higher value
Method in brief: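 Yeast w/ defined DNA-repair lesions; compound exposure; growth vs vehicle controls → % inhibition.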

[7] = at 5.0 µM (retest, dose inferred, filed as 0.5)
[8] = at 50.0 µM (retest, dose inferred, filed as 5.0)

Row | SMILES | growth inhibition [1, 7] | growth inhibition [1, 8] | growth inhibition ([1]; at 50.0 µM) | growth inhibition [2, 7] | growth inhibition [2, 8] | growth inhibition ([2]; at 50.0 µM) | growth inhibition [3, 7] | growth inhibition [3, 8] | growth inhibition ([3]; at 50.0 µM) | growth inhibition [4, 7] | growth inhibition [4, 8] | growth inhibition ([4]; at 50.0 µM) | growth inhibition [5, 7] | growth inhibition [5, 8] | growth inhibition ([5]; at 50.0 µM) | growth inhibition [6, 7] | growth inhibition [6, 8] | growth inhibition ([6]; at 50.0 µM)
1 | CC([C@H]1CCC2C3CCC4CC5(CC[C@]4(C)C3CC[C@@]21C)c1ccccc1C(=O)N5C)N(C)C (some centres not stated) | -11% | 81% (active) | 83.3% (active) | -11% | 55% | 89.4% (active) | 11% | 87% (active) | 89.6% (active) | 14% | 85% (active) | 73.3% (active) | 6% | 83% (active) | 86.5% (active) | 18% | 84% (active) | 78.2% (active)
2 | CCC(Cl)COP(=O)(OC(c1ccc(Cl)c(Cl)c1)P(=O)(OCC(Cl)CC)OCC(Cl)CC)C(CC)CCl (configuration not stated) | 6% | 71% (active) | 86.7% (active) | -81% | 45% | 96.2% (active) | -3% | 45% | 94.2% (active) | -4% | 57% | 83.5% (active) | -2% | 57% | 79.5% (active) | 6% | 80% (active) | 94.2% (active)
3 | COc1ccccc1NC(=O)/C(=C/n1c(=S)sc2ccccc21)C(C)=O | -19% | 14% | 38.3% | -19% | 14% | 48% | 7% | 20% | 63.6% | 11% | 17% | 64.2% | -9% | 30% | 29.5% | -14% | 14% | 47%
4 | Nc1c(-c2ccc(Cl)cc2)[n+]([O-])c2ccccc2[n+]1[O-] | -16% | 4% | 19.2% | -8% | -10% | 13.2% | 1% | -10% | 34.4% | 24% | 11% | 47.7% | -3% | 11% | 8.45% | 15% | 6% | 37.2%
5 | BrC(Br)=C1C(=C(Br)Br)C(Br)C1Br (configuration not stated) | 31% | 69% | 61.6% | -10% | 59% | 77.4% (active) | 72% (active) | 94% (active) | 83.8% (active) | 19% | 53% | 55% | 18% | 66% | 73% (active) | 40% | 71% (active) | 71.6% (active)
6 | Cc1cc(Cl)nc2ccc(Cc3ccc4nc(Cl)cc(C)c4c3)cc12 | 4% | 27% | 15.1% | 15% | 5% | 2.45% | 7% | 7% | -19.6% | 3% | 13% | 15.4% | 8% | 13% | 23.4% | 0% | 12% | 37.8%
7 | C/C(=N/NC(N)=O)c1ccc(Cl)s1 | 0% | -1% | 12.9% | 23% | -3% | 5% | -1% | 0% | -4.35% | -8% | -3% | 52.9% | -2% | -7% | 9.4% | -5% | -1% | 1.6%
8 | COC1=C(NC(C)=O)C(=O)c2nc(-c3nc(C(=O)O)c(C)c(-c4ccc(OC)c(OC)c4O)c3N)ccc2C1=O | 59% | 93% (active) | 78.4% (active) | 28% | 79% (active) | 69.7% | 43% | 92% (active) | 68.7% | 38% | 90% (active) | 57.1% | 15% | 70% (active) | 55.8% | 48% | 89% (active) | 87% (active)
9 | Cc1cccc(C)c1NC(=O)/C(Cl)=C(/Cl)C(=O)O | 66% | 98% (active) | 91.2% (active) | 67% | 99% (active) | 86.2% (active) | 82% (active) | 98% (active) | 88% (active) | 47% | 81% (active) | 82.8% (active) | 85% (active) | 99% (active) | 90% (active) | 63% | 99% (active) | 93.8% (active)
10 | CC#CCCCCOC(=O)c1cc([N+](=O)[O-])cc([N+](=O)[O-])c1 | 97% (active) | 99% (active) | 99.5% (active) | 99% (active) | 100% (active) | 99.6% (active) | 98% (active) | 99% (active) | 99.6% (active) | 90% (active) | 99% (active) | 99.4% (active) | 98% (active) | 99% (active) | 99.7% (active) | 98% (active) | 99% (active) | 99.4% (active)
11 | CCSc1nc2ccc(N3C(=O)C=CC3=O)cc2s1 | 88% (active) | 100% (active) | 99.7% (active) | 93% (active) | 100% (active) | 99.6% (active) | 96% (active) | 100% (active) | 99.5% (active) | 34% | 99% (active) | 99.3% (active) | 93% (active) | 99% (active) | 99.6% (active) | 98% (active) | 99% (active) | 99.3% (active)
12 | CC(=O)OC1COC(n2ccc3cc(Br)c([N+](=O)[O-])cc32)C(OC(C)=O)C1OC(C)=O (configuration not stated) | -16% | 2% | 69.7% | -5% | 8% | 4.55% | -25% | 47% | 78% (active) | -45% | 3% | 5.45% | -23% | 71% (active) | 83.5% (active) | -27% | 36% | 47.9%
13 | CCc1cccc(CC)c1NC(=O)C1=C(C)NC(C)=C(C(=O)Nc2c(CC)cccc2CC)C1c1ccc2c(c1)OCO2 | 54% | 54% | 91.9% (active) | 45% | 45% | 92.5% (active) | 45% | 45% | 93.2% (active) | 26% | 26% | 91.3% (active) | 39% | 39% | 89.2% (active) | 43% | 43% | 87.5% (active)
14 | O=c1[nH]c2ccccc2c(O)c1/C=N/C(=S)NCCc1ccccc1 | 26% | 28% | -41.5% | 25% | 22% | -21.8% | 28% | 29% | 5.4% | 21% | 11% | 9.6% | 30% | 20% | 4.65% | 28% | 22% | 7.5%
15 | CCN(CC)CCNc1ccc(C)c2sc3ccc(OC)cc3c(=O)c12 | 32% | 94% (active) | 90.7% (active) | 22% | 97% (active) | 89.2% (active) | 23% | 98% (active) | 17.2% | 16% | 87% (active) | 30.9% | 31% | 99% (active) | 1% | 32% | 98% (active) | 93% (active)
16 | CCCCCCCCCCCC#CCCCCC(=O)O | 87% (active) | 94% (active) | 56.8% | 95% (active) | 97% (active) | 62.5% | 93% (active) | 96% (active) | 83.7% (active) | 27% | 91% (active) | 61% | 96% (active) | 95% (active) | 67.7% | 96% (active) | 95% (active) | 60%
17 | COc1ccc2nc(N/N=C/c3ccccn3)cc(C)c2c1 | 10% | 56% | 98.7% (active) | -3% | 62% | 98.1% (active) | 0% | 57% | 99.2% (active) | 3% | 40% | 96.5% (active) | 4% | 58% | 98.3% (active) | 19% | 75% (active) | 99% (active)
18 | COc1cccc2c1C(=O)c1c(O)c3c(c(O)c1C2=O)C[C@@](O)(C(=O)CO)C[C@@H]3OC1CC(N(C)C)C(O)C(C)O1 (some centres not stated) | 94% (active) | 95% (active) | 90.1% (active) | 96% (active) | 97% (active) | 91.8% (active) | 97% (active) | 97% (active) | 91.2% (active) | 96% (active) | 95% (active) | 88.8% (active) | 95% (active) | 97% (active) | 89.3% (active) | 94% (active) | 94% (active) | 90.7% (active)
19 | CCC(c1ccc(O)cc1)C(O)(CC)c1ccc(O)cc1 (configuration not stated) | -6% | -9% | 46.4% | -10% | -4% | 28.9% | -3% | 35% | 65.1% | -24% | -1% | 26.1% | -11% | -11% | 58.6% | -26% | -8% | 14.3%
